Several values for one entry are separate records, joined by “and”; a condition that tells them apart may be missing. Identical values can stand only once. Records with an inconclusive call do not appear. Values without a mark were called inactive. Activity calls are given as the source filed them. Calls come from the whole dose curve; as a rule, active = well fitted cell-killing curve with a large enough effect; inconclusive = small, poorly fitted or top-dose-only effect, or effect the other way; inactive = no such curve, though single readings can be large or run the other way. *1 amine or outer side, *2 acyl side, *3 side chain or, on linkers, in order; H or OH if unused. Where a SMILES comes first, the peptide text is derived from it. Bridges are numbered along the chain shown (N, C = ends). [ ]: non-standard residue; d: D form. The star is where a group is joined. ξ: configuration not given here. ΔAla(3-NHCONH2) = NC(=O)NC=C(N)C(=O)O; X2 = NC1=NCCC(C(N[*:1])C(=O)[*:2])N1; ξβ3hOrn = NCCCC(N)CC(=O)*; Dap = NC[CH](N)C(=O)O
Potency is the fitted concentration of half-maximal effect.

A short description of the experiment: Viability qHTS for spleen associated tyrosine kinase inhibitor (SYKi) drug resistant MV4-11 cells (AID 1963824). Note: nearly all actives have a fitted effect of over 35% in size. To be noted: SYKi-resistant MV4-11 viability, CellTiter-Glo, 72 h; series mostly up to 45 µM; viability, % of control: at the top concentration. An excerpt: Department of Medicine, Hematology/Oncology
University Hospital Frankfurt, Germany.
Trials have shown promising clinical activity of the selective SYK inhibitor entospletinib in patients with high expressing HOXA9/MEIS1 acute leukemias. As the development of resistance mechanisms is a common problem in the use of targeted drugs, we performed a chemical library screen to identify drug sensitivities in SYK inhibitor resistant AML cells. […] Glucocorticoids are potent immunosuppressants which work in part by inhibiting the transcription of cytokine genes.
Described herein is a viability screen to look for activity in the SYK inhibitor drug resistant cell line against four NCATS compound libraries (MIPE 5.0, NPC, NPACT, and Kinase) totaling 11372 compounds. Active hits were reacquired for confirmation and further secondary assay testing.
SEQUENCE No. (e.g., 1, 2, 3, etc.); […] (e.g., Cells, Incubation, Reagent, etc.); VALUE; DESCRIPTION.
1; Media; 2uL; white, solid-bottom Corning assay plate.
2; Compounds; 23nL; Echo acoustic dispenser.
3; Cell; 5uL; 500 cells per well.
4: Incubation; 72hr; 37 C, 5% CO2, 95% humidity.
5; Reagent; 3uL; CellTiter-Glo reagent (Promega).
6; Incubation; 10min; room temperature.
7; Detection; Luminescence; ViewLux plate reader (PerkinElmer).
NOTES (numbers refer to Sequence numbers above
1. Quantitative high-throughput screening (qHTS) of small molecule compounds was conducted on drug resistant SYKi MV4-11 cell line.
2. Twenty-three nanoliter of small molecule compounds were added to each assay plates using the Echo acoustic dispenser (Beckman Coulter).
3. Cells were seeded into the assay plates at a final density of 500 cells in 5uL of media per well using the Multidrop Combi dispenser.
4. Plates were covered with stainless steel gasketed lids and incubated for 72 hours at standard cell culture conditions.
5. Viability was assessed by adding 3uL of CellTiter-Glo detection reagent (Promega).
6. Plates were covered with gasket lids and incubated for 10 minutes at room temperature.
7. Luminescence was measured on a ViewLux plate reader (PerkinElmer).
Turning to `CN1C(C(=O)Nc2ccccn2)=C(O)c2sccc2S1(=O)=O`, the Potency result is “inactive”.

Consider `CN(C)C(=O)c1cc2cnc(Nc3ccc(N4CCNCC4)cn3)nc2n1C1CCCC1`, for which the Potency is 5.17 µM (active).

As for `CC1=CC(=O)C(C(C)C)=C/C1=N/OC(=O)c1ccccc1C`, the Potency is 4.61 µM (active).

For `C=CCCCCCCCCC(=O)O`, the “viability, % of control” value was 73%.

As to `CCCCOc1c(C(=O)c2c(F)cc(C)cc2F)cnc2n[nH]cc12`, the Potency is 461 nM (active) and 468 nM (active).

With `O=C(c1c2ccccc2cc2ccccc12)N1CCC(N2CCC[C@@H](C(=O)N3CCOCC3)C2)CC1`, the Potency is 16.4 µM (active).

On to `CC(C)=CCC[C@](C)(O[C@@H]1O[C@H](CO[C@@H]2O[C@H](CO)[C@@H](O)[C@H](O)[C@H]2O)[C@@H](O)[C@H](O)[C@H]1O)C1CC[C@]2(C)[C@@H]1[C@H](O)CC1[C@@]3(C)CC[C@H](O[C@@H]4O[C@H](CO)[C@@H](O)[C@H](O)[C@H]4O[C@@H]4O[C@H](CO)[C@@H](O)[C@H](O)[C@H]4O)C(C)(C)[C@@H]3CC[C@]12C` (stereo not given in full), for which the viability, % of control was 69.6% [at 9.25 µM].

Consider `O=C(NCc1nc2ccccc2c(=O)n1-c1ccc(F)cc1)Nc1ccc(Cl)c(C(F)(F)F)c1`, for which the Potency was 20.6 µM (active).

Turning to `O=C(O)/C=C/c1cc2c(cc1O[C@@H]1O[C@H](CO)[C@@H](O)[C@H](O)[C@H]1O)OCO2`, the “viability, % of control” value is 69.4%.

Regarding `O=C(Nc1ccc(C(O)(C(F)(F)F)C(F)(F)F)cc1)c1ccc(C(F)(F)F)cc1`, the Potency was 1.84 µM (active).

On to `NC(=O)c1csc(C2OC(CO)C(O)C2O)n1` (stereo not given), for which the Potency is 8.2 µM (active).

Consider `NCCCC(N)CC(=O)NCC1NC(=O)C(CO)NC(=O)C(N)CNC(=O)C(C2CCN=C(N)N2)NC(=O)C(=CNC(N)=O)NC1=O` (stereo not drawn) (H-[Dap]S[Dap](ξβ3hOrn)[ΔAla(3-NHCONH2)][X2]; lactam 1-C; configuration not given here), for which the viability, % of control was 101% [at 0.588 µM].

Consider `CCCCCCCCCCCCCCCCCCOCC(O)CO` (stereo not given), for which the “viability, % of control” value is 85.5%.

Consider `C/C=C(\C)C(=O)O[C@H]1C=CC(=O)O[C@H]1/C=C/[C@@H](O)[C@H](C)O`, for which the Potency was 3.66 µM (active).

Turning to `O=C(O)c1ccc(Nc2ncc3c(n2)-c2ccc(Cl)cc2C(c2c(F)cccc2F)=NC3)cc1`, the Potency is 0.206 µM (active).

For the compound `CCn1c(N)c(C(=O)NC)c(=O)c2ccc(C#CC(C)(O)COC)nc21` (stereo not given), the Potency is 4.11 µM (active).

On to `C=C1CCC[C@]2(C)CC[C@@](O)(C(=C)C(=O)O)C[C@@H]12`, for which the “viability, % of control” value is 79.4%.

Regarding `C[C@H](N)[C@H](O)c1cccc(O)c1`, the “viability, % of control” value was 85.4%.

Take `OCc1ccc(-c2nn(Cc3ccccc3)c3ccccc23)o1`: the Potency is 4.68 µM (active).

As for `CC(C)c1ccc(-c2cc(=O)c3ccccc3o2)cc1`, the Potency was 13 µM (active).

`CCOc1cc(CC(=O)NC(CC(C)C)c2ccccc2N2CCCCC2)ccc1C(=O)O` (stereo not given): the “viability, % of control” value was 71.5%.

Take `CC(C)(C)c1cnc(CSc2cnc(NC(=O)C3CCNCC3)s2)o1`: the Potency was 0.332 µM (active).

`NC[C@H]1O[C@H](O[C@@H]2[C@@H](O)[C@@H](O[C@H]3O[C@H](CO)[C@@H](O)[C@H](N)[C@@H]3O)[C@H](N)C[C@@H]2N)[C@H](O)[C@@H](O)[C@H]1O`: the “viability, % of control” value is 83.6%.

In the case of `COc1ccc(-c2ccc(-c3cn(C(=O)N4CCCCC4c4ccccc4)nn3)cc2)cc1` (stereo not given), the Potency was 0.517 µM (active).

As for `CC(C)(O)CS(=O)(=O)Nc1ccc2c(c1)CCN(C(=O)COc1cccnc1)C2`, the Potency was 0.0295 µM (active).

As for `CC(N)C1CCC(C(=O)Nc2ccncc2)CC1` (stereo not given), the “viability, % of control” value was 89.5%.

Take `CNC(=O)c1ccccc1Nc1nc(Nc2ccc3c(c2OC)CCC[C@@H](N2CCN(CCO)CC2)C3)ncc1Cl`: the Potency is 0.58 µM (active).

Take `CN(C)[C@@H]1C(=O)C(C(N)=O)=C(O)[C@@]2(O)C(=O)C3=C(O)c4c(O)cccc4C[C@H]3C[C@@H]12`: the “viability, % of control” value is 76.5%.

As for `CO/N=C(/C(=O)N[C@@H]1C(=O)N2C(C(=O)OCOC(=O)C(C)(C)C)=C(C)CS[C@H]12)c1csc(N)n1`, the Potency was 23.7 µM (active).

As to `NS(=O)(=O)c1cc2c(cc1Cl)NC(CC1CCCC1)NS2(=O)=O` (stereo not given), the “viability, % of control” value is 121%.

As to `C/C=C(\C)C(=O)OC1C(C)C2(O)C(C=C(CO)CC3(O)C(=O)C(C)=CC32)C2C(C)(C)C12OC(=O)C(C)C` (stereo not given), the Potency was 0.008 µM (active).

As for `C=CC(C)(C)O[C@@H]1O[C@H](CO[C@@H]2OC[C@](O)(CO)[C@H]2O)[C@@H](O)[C@H](O)[C@H]1O`, the “viability, % of control” value was 97.4%.

For the compound `CCCn1c(=O)c2[nH]c(-c3cnn(Cc4cccc(C(F)(F)F)c4)c3)nc2n(CC)c1=O`, the “viability, % of control” value is 86.4%.

Consider `Cc1ccc(OCCSc2ncccn2)c(Br)c1`, for which the “viability, % of control” value was 70.1%.

For the compound `O=C(O)CNC(=O)c1nc(Cl)c2ccccc2c1O`, the “viability, % of control” value was 75.6%.

As for `O=C(NOCC1CC1)c1ccc(F)c(F)c1Nc1ccc(I)cc1Cl`, the Potency was 3.35 µM (active) and 2.91 µM (active) and 2.35 µM (active).

Take `CCN(CC)CCNC(=O)c1cc(S(C)(=O)=O)ccc1OC`: the “viability, % of control” value was 85%.

As for `C#Cc1cccc(Nc2ncnc3cc4c(cc23)OCCOCCOCCO4)c1`, the Potency was 18.6 µM (active).

For `CC(=O)Nc1cccc(-c2csc(Nc3cc(C)ccn3)n2)c1`, the Potency is 16.4 µM (active).

Turning to `COc1cccc(OC)c1C(=O)N[C@@H]1C(=O)N2[C@@H]1SC(C)(C)[C@@H]2C(=O)O`, the Potency entry is “inactive”.

These data come from PubChem BioAssay (NCATS).
